Data on 40 molecules can be found in PubChem BioAssay AID1645857 (Buhrlage Lab, Dana-Farber Cancer Institute and Novartis …, 2021).

SMILES strings stand for the structures. Out of some 47,000 compounds screened, about 1,400 (3%) were called active. The list comes from a sample in which actives are over-represented; it also holds similar structures and randomly drawn compounds. A number with no mark means an inactive call. Rule as the data show it: active = inhibition above about 30%; inactive = the rest.

Ubiquitin carboxyl-terminal hydrolase 28 (Homo sapiens), sequence (Q96RU2 whole entry, looked up): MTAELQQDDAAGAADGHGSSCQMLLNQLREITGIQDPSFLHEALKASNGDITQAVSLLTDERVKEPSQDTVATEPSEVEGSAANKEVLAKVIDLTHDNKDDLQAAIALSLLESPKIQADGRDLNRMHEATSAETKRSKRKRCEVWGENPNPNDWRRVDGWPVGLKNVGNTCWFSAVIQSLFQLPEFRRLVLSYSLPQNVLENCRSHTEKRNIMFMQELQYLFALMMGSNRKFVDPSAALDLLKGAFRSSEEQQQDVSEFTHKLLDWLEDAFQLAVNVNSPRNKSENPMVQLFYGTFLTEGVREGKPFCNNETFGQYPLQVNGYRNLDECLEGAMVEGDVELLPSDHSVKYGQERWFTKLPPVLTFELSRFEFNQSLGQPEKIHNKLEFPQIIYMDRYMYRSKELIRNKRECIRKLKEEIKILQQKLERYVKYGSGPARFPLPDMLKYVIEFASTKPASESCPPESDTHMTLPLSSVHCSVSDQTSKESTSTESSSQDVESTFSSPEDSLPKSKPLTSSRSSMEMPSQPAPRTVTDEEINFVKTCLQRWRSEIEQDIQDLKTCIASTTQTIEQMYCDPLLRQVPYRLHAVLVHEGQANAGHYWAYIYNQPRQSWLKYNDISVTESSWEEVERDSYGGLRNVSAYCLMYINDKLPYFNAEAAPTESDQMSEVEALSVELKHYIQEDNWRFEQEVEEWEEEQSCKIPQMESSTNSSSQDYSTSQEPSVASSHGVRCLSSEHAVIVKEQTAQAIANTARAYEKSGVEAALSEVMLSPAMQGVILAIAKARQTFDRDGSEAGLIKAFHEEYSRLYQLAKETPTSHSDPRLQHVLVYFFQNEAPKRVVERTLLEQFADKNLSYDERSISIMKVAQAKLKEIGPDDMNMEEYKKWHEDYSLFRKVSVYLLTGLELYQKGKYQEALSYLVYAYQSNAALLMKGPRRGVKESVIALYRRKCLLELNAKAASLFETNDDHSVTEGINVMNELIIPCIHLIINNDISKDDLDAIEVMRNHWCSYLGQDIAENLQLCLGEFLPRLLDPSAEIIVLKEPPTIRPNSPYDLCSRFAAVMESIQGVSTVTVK

This experiment concerns the target Ubiquitin carboxyl-terminal hydrolase 28 (Homo sapiens) (UniProt Q96RU2). Kind of experiment: inhibitors of human USP28 deubiquitinase (AID 1645857). The settings on record: purified USP28, Ub-rhodamine cleavage fluorescence, 30 min; at 25 µM; hits give high values.
As to `COc1ccccc1CNC(=O)c1c(O)c2cccnc2n(-c2ccccc2)c1=O`, the inhibition is -16.9%. The same measure for `COc1ccc(NC(=O)CCN2C(=O)c3cccnc3Sc3ccccc32)cc1`: 9.9%.

On to `COc1ccccc1NC(=O)Nc1ccc(CCc2nc3ccccc3[nH]2)cc1`, for which the inhibition was -8.19%. On to `CC(=O)c1ccc(NC(=O)CCCn2nc([N+](=O)[O-])cc2C)cc1`, for which the inhibition was 9.41%. The value for `c1cc(CNCc2ccc3c(c2)OCO3)ccn1` was -2.19%; that for `Cn1c(SCc2ccc(Cl)cc2)nnc1-c1ccc2c(c1)OCCO2` was 41% (active). The same measure for `O=C(c1cccc(Nc2ncccn2)c1)N1CCOCC2(C1)CN(c1ccccc1)C(=O)O2` (stereo not given): -1.6%; for `Cc1ccc(C)c(CSC2=NCCN2C(=O)c2ccco2)c1`: 70.4% (active); for `Cc1cccc(C)c1NC(=O)c1nnn(-c2ccc3noc(-c4ccccc4)c3c2)c1C`: 8.24%.

For `CCn1cc(C(=O)OCC(=O)Nc2cc(F)ccc2F)c(=O)c2ccc(C)nc21`, the inhibition is -0.0765%. The same measure for `CCCCc1nc2sc3c(SCC(=O)NCc4ccccc4)ncnc3c2c2c1CCC2`: 54.5% (active); for `CC(=O)C[n+]1cc(-c2ccc(C)cc2)n2c1CCC2`: -0.406%; for `O=C(N[C@H]1C[C@@H]2C[C@H]1N(C(=O)c1ccc3c(c1)OCO3)C2)c1ccccc1`: -126%.

Regarding `CSc1ncccc1C(=O)Nc1ccnn1C(C)c1ccncc1` (stereo not given), the inhibition was -28.1%. With `COc1ccc(NC(=O)CC[C@@H]2NC(=O)N([C@@H](C)c3ccccc3)C2=O)cc1`, the inhibition is 8.47%. Regarding `COc1cccc(N2C(=O)c3cccnc3C2Nc2ccc(C)c(C)c2)c1` (stereo not given), the inhibition was -14.4%. The value for `CCn1c(SCc2cccc(C)c2)nnc1-c1cnccn1` was 58.5% (active); that for `COc1cccc(-c2cnc(C(O)c3sccc3C)[nH]2)c1` (stereo not given) was -14.5%; that for `Cc1cc(NC(=O)COC(=O)c2cccc(C)c2O)ccc1Br` was 5.74%. The same measure for `Cc1ccccc1Nc1nc(N)nc(CSc2ccccc2)n1`: -0.136%; for `CN1C(=O)[C@H](Cc2ccccc2)N(C)C(=O)[C@@H]2[C@H]1CCN2C(=O)Nc1cccc(C#N)c1`: -9.42%; for `CC1CCc2c(sc3nc(CC#N)[nH]c(=O)c23)C1` (stereo not given): -258%. The same measure for `O=C(Cn1cc(C(F)(F)F)ccc1=O)Nc1ccc2c(c1)OCCO2`: 15.1%; for `CC(C)(C)c1nn(-c2ccccc2)c2[nH]c(=O)c(CNCCc3ccccc3)cc12`: 20.3%.

As for `CCN(CC)c1ccc(NC(=O)Nc2ccc(OCc3ccccc3)cc2)cc1`, the inhibition was -7.22%. The value for `Cc1ccc(NC(=O)Cc2sc(Nc3ccc(C)cc3)nc2O)cc1` was 75.6% (active); that for `Cc1ccc(C(=O)Nc2nccnc2C(=O)NCc2ccc3c(c2)OCO3)cc1` was -7.28%. The value for `COc1ccc(S(=O)(=O)c2cnc3cc(OC)c(OC)cc3c2N2CCOCC2)cc1` was 3.3%; that for `CCCc1cc(=O)[nH]c(N2CCN(c3ccc(Cl)cc3)CC2)n1` was 0.253%. Regarding `Cc1ccnc(Nc2nc(-c3ccccc3)c3cc(Cl)ccc3n2)n1`, the inhibition was 12.6%. The value for `CCOc1ccccc1NC(=O)Nc1cc(-c2nc3ccccc3o2)ccc1OC` was 30.8% (active); that for `COc1ccc(CCNC(=O)CCCn2c(=O)c3ccccc3n(CC(=O)OCc3ccccc3)c2=O)cc1OC` was 26.2%. The same measure for `O=CNC1CC2(CCCCC2)Oc2ccccc21` (stereo not given): -1.81%; for `CC(CCc1ccccc1)NCc1c(C(=O)O)n(Cc2ccccc2F)c2ccccc12` (stereo not given): 23%; for `NC(=O)c1c(NC(=O)/C=C/C(=O)O)sc2c1CCCCCC2`: -7.88%. The same measure for `Cc1ccc(Nc2nc(O)c(CC(=O)Nc3ccc(C(C)C)cc3)s2)cc1C`: -1.13%. Take `Cn1nc(C2CCN(Cc3ccc4c(c3)CC(C)(C)O4)CC2)c2nccnc21`: the inhibition is -6.5%.

On to `CN(c1ccccc1)c1nc(=O)n(CC(=O)Nc2ccc3c(c2)OCCO3)c2ccccc12`, for which the inhibition is 41.9% (active).

Turning to `C=C1CCC2[C@](C)(CCC[C@]2(C)C(=O)OC)[C@H]1CCc1ccoc1/C=C/C(=O)O` (stereo not given in full), the inhibition is 48% (active). For `O=C(O)c1cc(-c2ccc(-c3ccccc3F)o2)nc2ccc(F)cc12`, the inhibition is -179%.
